Source: PubChem (National Center for Advancing Translational Sciences (NCATS))
TSG101-PTAP inh: blocks PTAP/TSG101 interaction to inhibit HIV-1 budding | 340,000 tested, under 10 active | AID 493005 | Q99816 | Potency, µM (highest dose often 115 µM), inactives show at the top dose activity change, negative = inhibition, usual class: inhibitors | Fluorescence polarization, FITC-PTAP peptide / Tsg101 binding; active = well fitted inhibition curve with a large enough effect in the main read-out, with a control signal flat, not every such curve was filed as active; inconclusive = small, poorly fitted or top-dose-only effect, or effect the other way, or a change in a side signal; inactive = no such curve, though single readings can be large or run the other way; also: % of control where 0% means no effect
Target sequence (Q99816 whole entry, looked up): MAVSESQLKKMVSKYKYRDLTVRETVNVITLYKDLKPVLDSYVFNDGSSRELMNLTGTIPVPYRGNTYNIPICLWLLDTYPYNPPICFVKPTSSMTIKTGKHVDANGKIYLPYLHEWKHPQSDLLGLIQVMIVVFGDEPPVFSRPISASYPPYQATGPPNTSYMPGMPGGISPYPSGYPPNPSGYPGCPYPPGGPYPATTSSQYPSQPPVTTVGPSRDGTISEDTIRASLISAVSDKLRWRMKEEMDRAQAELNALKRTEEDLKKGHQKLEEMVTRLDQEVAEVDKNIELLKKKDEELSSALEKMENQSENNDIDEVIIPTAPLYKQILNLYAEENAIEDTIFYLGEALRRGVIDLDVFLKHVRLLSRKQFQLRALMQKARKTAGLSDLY
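Steps: Tsg101 binding domain dispensed (10 uM final), compounds pinned in DMSO, FITC-labeled PTAP-motif peptide added (50 nM final); after 20 min binding at room temperature, polarization measured.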
PINK1 modulator: changes PINK1 expression; PINK1 immunofluorescence, high-content cytometry, 24 h; Potency, µM (highest dose often 76.6 µM), without a hit: at the top dose activation (PINK1 increase), usual class: activators; 410,000 tested, 0.2% active; active = well fitted activation curve with a large enough effect; inconclusive = small, poorly fitted or top-dose-only effect; cell line not stated here; also: % of control where 0% means no effect; nearly all actives have a fitted effect of over 65% in size
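PINK1 protein, normally rapidly degraded, was detected by immunofluorescence after 24 hour compound treatment of a stable cell line. Titration data (5 concentrations) came from laser-scanning cytometry, with CCCP-treated wells as controls.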
SW480 rereplic: DNA re-replication induction in SW480 cells. SW480 DNA re-replication, Hoechst DNA content imaging, 48 h. 340,000 tested, 1.8% active. Potency, µM (titrated, usually from 46.1 µM), for the others: at the top dose re-replication activation, usual class: activators. AID 624297; also: % of control where 0% means no effect; nearly all actives have a fitted effect of over 55% in size
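250 cells/well; 23 nL cpd via pin tool; 48 hr, 37 C, 5% CO2; Hoechst 40 min; imager read of total nuclear intensity, ex 405/em 500-530 nm.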
MCF10A rereplic: DNA re-replication induction in MCF 10a cells | MCF 10A DNA re-replication, Hoechst nuclear intensity, 48 h | Potency, µM (series often up to 46.1 µM), for the others: at the top dose activity, positive = re-replication, hits mostly activators | 350,000 tested, 2.9% active | AID 624296; also: % of control where 0% means no effect; nearly all actives have a fitted effect of over 50% in size
KB-3-1 cytotox: kills parental KB-3-1 adenocarcinoma cells. KB-3-1 viability, CellTiter-Glo ATP luminescence, 72 h. Potency, µM (doses to about 46.1 µM), most hits filed as cytotoxic. 400,000 tested, 1.4% active; also: % is scaled to controls: 0 for no effect and ±100 for the full control effect; nearly all actives have a fitted effect of over 60% in size
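Here the drug-naive KB-3-1 line serves as comparator for MDR sub-line selectivity; cells received compound titrations, 72 h at 37 °C, then CellTiter-Glo readout.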
KB-V1 cytotox: KB-V1 MDR subline cytotoxicity | Potency, µM (series often up to 46.1 µM), actives largely listed as cytotoxic | 400,000 tested, 3.4% active | AID 1347076 | KB-V1 MDR cells viability, CellTiter-Glo, 72 h; also: % is scaled to controls: 0 for no effect and ±100 for the full control effect; nearly all actives have a fitted effect of over 60% in size
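Cells of the MDR subline KB-V1 are plated, dosed with compound at multiple concentrations, and incubated 72 h at 37 degrees C; CellTiter-Glo is then added and luminescence read after 10 min.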
Numbers without * were called inactive; i = inactive; ? = inconclusive; . = no result shown; [ ] = dose if it differs, or a comment. This is a sample that favours compounds with a hit; in the whole collection about 6.8% have one here. Unless noted, calls follow the shape of the dose curve; as a rule, active = well fitted curve in the direction sought with a large enough effect; inconclusive = small, poorly fitted or top-dose-only effect, or another doubt; inactive = no such curve, though single readings can be large; an effect the other way counts as inactive or inconclusive. Potency is read from the fitted curve at half-maximal effect.

SMILES | TSG101-PTAP inh | PINK1 modulator | SW480 rereplic | MCF10A rereplic | KB-3-1 cytotox | KB-V1 cytotox
O=[N+]([O-])c1cc(-c2nc(-c3ccccc3)no2)ccc1N1CCCCC1 | . | 1% | . | . | i | i
Cc1cc(C)cc(NC(=O)CN2C(=O)COc3ccc(S(=O)(=O)Nc4ccccc4)cc32)c1 | . | 0% | . | . | i | i
C/C(=N\NC(=O)C1(C)CC1(Br)Br)c1ccc(NC(=O)C2CCC2)cc1 (stereo not drawn) | -2% | 13% | 16% | ? | 21µM* | ?
CCOc1ccc(CCNC(=O)CSc2nn(-c3ccc(C)c(Cl)c3)c(=S)s2)cc1OCC | 1% | 9% | -1% | ? | i | 6.5µM*
CC(=O)N1N=C(c2ccc3nccnc3c2)CC1c1ccccc1 (stereo not drawn) | -2% | 0%[38.3 µM] | -1% | -3% | i | i
O=[N+]([O-])c1cc([N+](=O)[O-])c2cc3ccccc3nc2c1 | 0% | 20% | ? | ? | 3.7µM* | i
O=C(C1CCC1)N1CCc2cc(S(=O)(=O)N3CCN(c4ccccc4)CC3)ccc21 | . | 3% | . | . | i | i
C[C@]12C=C[C@H](O)CC1=CCC1C2CC[C@@]2(C)C1CCC21OCCO1 (stereo partly drawn) | 0% | 5% | ? | 21µM* | i | ?
CCc1ccccc1NC(=O)Nc1ccc(F)cc1F | 0% | 5% | -9% | -2% | i | i
Clc1ccc(Cn2cc(/C=N/n3cnnc3)c3ccccc32)c(Cl)c1 | -1% | 3% | ? | ? | ? | i
O=C(NN=Cc1c(O)ccc2ccccc12)c1ccncc1 | ? | -2% | 24% | ? | i | 0.46µM*
CCOc1ccc(CC(=O)NCCc2csc(-c3ccc(Cl)cc3)n2)cc1 | . | 1% | . | . | i | i
Clc1nc(Cl)c2ncn(-c3ccccc3)c2n1 | -1% | -1% | ? | ? | 18µM* | ?
O=C(O)CCn1cc(/C=C\C(=O)c2ccc(Cl)cc2)c(-c2cccc(Br)c2)n1 | -2% | -3% | -3% | 12µM* | i | i
Cc1nc2cc(NCc3nc4ccccc4n3Cc3ccccc3)ccc2n1C | 1% | 4% | -4% | ? | i | 10µM*
COc1ccc(-c2csc3ncn(Cc4ccccc4)c(=O)c23)cc1 | -1% | 0% | 1% | ? | i | i
COc1ccc(NC(=O)N2CCc3c(sc4c3CCCC4)C2c2ccc(F)cc2)cc1 (stereo not drawn) | . | 0% | . | . | i | i
Cc1ccc(Nc2c(-c3ccc(N4CCOCC4)cc3)nc3cnccn23)cc1 | -1% | 1% | ? | 18µM* | i | i
O=C(O)CCC(=O)N1CCN(c2nc(-c3ccccc3Cl)c3cc(Br)ccc3n2)CC1 | -13% | -2% | -1% | 21µM* | i | i
O=C(NCC1CCCO1)c1cc2c([nH]c3ccccc32)c(-c2cccc(Cl)c2)n1 (stereo not drawn) | -2% | 2% | 21µM* | ? | ? | ?
CN1CCN(C(=O)C2CCC(CNS(=O)(=O)c3cccc4cccnc34)CC2)CC1 (stereo not drawn) | 0% | 6% | -3% | ? | i | i
CN(C)S(=O)(=O)c1ccc(C(=O)NCCSc2c(-c3ccc(Br)cc3)[nH]c3ccccc23)cc1 | . | 0% | . | . | i | i
COc1ccc(OCCCCc2c(C)n[nH]c2C)cc1 | -5% | 2% | -3% | 12% | i | i
O=C(Nc1cccc(NC(=O)c2cc([N+](=O)[O-])ccc2Cl)n1)c1cc([N+](=O)[O-])ccc1Cl | -3% | 7% | ? | 6.5µM* | 18µM* | 15µM*
Cc1nn(-c2ccc([N+](=O)[O-])cc2)c2c1C(c1cccc(Br)c1)N1C(=N2)C(=O)Nc2ccccc21 (stereo not drawn) | -2% | 3% | 3% | ? | i | ?
SMILES | TSG101-PTAP inh | PINK1 modulator | SW480 rereplic | MCF10A rereplic | KB-3-1 cytotox | KB-V1 cytotox
O=C(CCN1C(=O)/C(=C/c2ccccc2Cl)SC1=S)N1CCOCC1 | -1% | 0% | ? | 23µM* | . | .
NC(=S)NN=Cc1nccc2c(C(F)(F)C(F)(F)C(F)(F)F)cccc12 | . | 3% | . | . | ? | ?
COc1cc(C(=O)NC(=S)Nc2ccc([N+](=O)[O-])cc2C)cc(OC)c1OC | -4% | 13% | 17% | 2% | i | 2.1µM*
O=C(CN1CCN(c2ccccn2)CC1)Nc1ccccc1Br | -2% | 3% | 0% | 13% | i | i
Cc1nc(SCC(=O)NCC2CCCO2)c2c3c(sc2n1)CCC3 (stereo not drawn) | -2% | 2% | -3% | -1% | . | .
CCCn1c(N)c(C(=O)CSc2nnc(Cc3ccccc3)o2)c(=O)n(C)c1=O | 0% | 1% | -2% | 20% | i | 10µM*
O=C1c2cccc3c(N4CCCCC4)ccc(c23)C(=O)N1c1ccccc1O | ? | 5% | 18µM* | 5.8µM* | i | i
Cc1ccc(-n2cnc(N)c2C(=O)c2cccc([N+](=O)[O-])c2)cc1 | -3% | -1% | ? | 15µM* | i | ?
COc1cc2c(c(OC)c1OC)-c1ccc(SC)c(=O)cc1C(NC(=O)C(F)(F)F)CC2 (stereo not drawn) | -3% | 7% | 0.021µM* | ? | 0.052µM* | 0.13µM*
O=C(CN1CCCC1)Nc1nc(-c2ccc3c(c2)CCN3C(=O)c2ccccc2F)cs1 | 0% | -2% | -27% | ? | i | i
Cc1cc(Cl)ccc1OCC(=O)NCC1Cc2cc(-c3cnccn3)ccc2O1 (stereo not drawn) | . | 2% | . | . | . | .
COC(=O)c1ccc(NC(=O)C(=O)N2CCN(C(=S)Nc3cccc(OC)c3)CC2)cc1 | -2% | 2% | -27% | -2% | i | 18µM*
COc1ccc(-n2c(=O)c3c4c(sc3n(Cc3c(F)cccc3Cl)c2=O)CN(C(C)=O)CC4)cc1OC | . | 1% | . | . | i | i
CCC(C)(C)c1ccc(CC(C)CN2C[C@@H](C)O[C@@H](C)C2)cc1 (stereo partly drawn) | . | . | 3% | ? | . | .
Fc1ccccc1NC(=S)N/N=C/c1ccccc1Br | -6% | 2%[38.3 µM] | 18µM* | ? | i | i
CCn1c(CSc2nc(C)cc(C)n2)nnc1SCC(=O)N1CCCc2ccccc21 | -3% | 5%[38.3 µM] | -9% | 2% | i | 21µM*
